Data taken from PubChem BioAssay AID585 (National Center for Advancing Translational Sciences (NCATS), 2007).
Hit rate of the full screen: of about 71,000 compounds, about 1,300 (1.8%) were called active. The call rests on the fitted dose curve. What follows is part of a selection rich in actives, with near analogues and random picks from the rest.

target: Beta-lactamase (Escherichia coli (strain K12)) (UniProt P00811); assay: Promiscuous and Specific Inhibitors of AmpC Beta-Lactamase (assay without detergent); settings: AmpC nitrocefin hydrolysis, absorbance 480 nm, no detergent; series mostly up to 28.7 µM; activity change, negative = inhibition: at the top concentration; on activity change, negative = inhibition: % of control where 0% means no effect
Sequence (P00811 whole entry, looked up): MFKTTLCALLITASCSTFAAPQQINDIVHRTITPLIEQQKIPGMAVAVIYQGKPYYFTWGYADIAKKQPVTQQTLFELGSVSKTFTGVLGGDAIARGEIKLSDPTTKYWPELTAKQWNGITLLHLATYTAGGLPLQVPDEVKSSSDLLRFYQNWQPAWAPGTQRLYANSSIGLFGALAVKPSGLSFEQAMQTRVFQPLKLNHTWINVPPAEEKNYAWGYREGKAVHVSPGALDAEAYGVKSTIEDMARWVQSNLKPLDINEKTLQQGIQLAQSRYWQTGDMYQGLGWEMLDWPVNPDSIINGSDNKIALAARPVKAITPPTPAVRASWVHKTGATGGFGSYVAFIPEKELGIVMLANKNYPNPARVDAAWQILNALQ
Description: NIH Molecular Libraries Screening Centers Network [MLSCN]
NIH Chemical Genomics Center [NCGC]
PI Name: Shoichet, Brian K.
This aggregation profiling approach exploits the sensitivity of aggregate formation to detergent. Inhibition of b-lactamase is measured in the presence and absence of 0.01% Triton X-100. See Pubchem assay "Promiscuous and Specific Inhibitors of AmpC Beta-Lactamase (assay with detergent)" for related screen. Compounds that inhibit only in the absence of detergent are considered likely promiscuous aggregators.
A screen of 1,030 compounds was performed in Brian Shoichet's lab in 96-well format. AmpC activity was measured by following the absorbance at 480 nm. Nitrocefin is a chromogenic substrate: while nitrocefin is yellow (lmax 390 nm), the product of its hydrolysis is red (lmax 486 nm, 17,000 M-1). AmpC beta lactamase was provided by Brian Shoichet and Brian Feng, UCSF.
NCGC Assay Protocol Summary:
20 mM phosphate buffer, pH 7.0
Triton X-100: No Detergent screen: 0.0001%, Detergent screen: 0.01%.
Buffer in columns 3 and 4 as negative control (no enzyme).
5.3 nM AmpC in columns 1, 2, 5-48. Titration of UCSF compound 9 control (from 10 mM, then 1:2) pin-transferred to column 2. Column 1 is neutral (100% activity).
Six uL of reagents were dispensed to 1536-well Greiner black clear bottom plates. Compounds and controls (23 nL) were transferred via Kalypsys PinTool. The plates were incubated for 15 min at room temperature, and then 2 uL of 800 uM solution of nitrocefin was added to start the reaction. The plates were immediately transferred to and read every 20 seconds for 4 min on ViewLux (Perkin-Elmer) High-throughput CCD imager using 480 nm absorbance protocol. During dispense, reagent bottles were kept submerged into 4 deg C water bath.
Keywords: NIH Roadmap, MLSCN, MLI, MLSMR, qHTS, NCGC, AmpC Beta-Lactamase, Aggregation.
Potency means the concentration at half of the fitted maximal effect.

| SMILES | activity change, negative = inhibition | Potency |
| --- | --- | --- |
| COc1cc2c(cc1OC)C(c1ccncc1)CC(=O)N2 (stereo unspecified) | -5.8% (inactive) |  |
| CS(=O)(=O)N(CC(=O)N1CCN(Cc2ccc3c(c2)OCO3)CC1)c1ccc2c(c1)OCO2 | 68.3% (inactive) |  |
| Cc1c2cn[nH]c(=O)c2c(C)n1Cc1ccc(F)cc1 | 17.3% (inactive) |  |
| Cc1ccc(C(=O)OCC(=O)NCc2ccc3c(c2)OCO3)s1 | -2.6% (inactive) |  |
| COc1ccc(-c2nc(CS(=O)CC(=O)NCc3cccnc3)c(C)o2)cc1OC (stereo unspecified) |  | 3.98 µM [single pt active] (active) |
| O=C(CN1C(=O)c2ccccc2S1(=O)=O)N1CCc2ccccc21 | -13.7% (inactive) |  |
| CCN1CCCC1CNC(=O)c1cc2c(=O)n(C)c3ccccc3c2n1C (stereo unspecified) |  | 3.98 µM [single pt active] (active) |
| CCOc1ccc(Cn2nnc(C(=O)Nc3ccc(OC)cc3OC)c2N)cc1 | 15% (inactive) |  |
| COc1ccccc1NC(=O)C1=C(C)Nc2ncnn2C1c1ccc(C)o1 (stereo unspecified) | 2.7% (inactive) |  |
| CC1(C)C(=O)Nc2ccccc2N1C(=O)COC(=O)Cn1cnc2ccccc2c1=O | 14.3% (inactive) |  |
| NCC[Se][Se]CCN | 1.6% [at 5.75 µM] (inactive) |  |
| CC1CCCC(C)N1CCCNC(=O)c1cc2c(=O)n(C)c3ccccc3c2n1C (stereo unspecified) |  | 3.16 µM [single pt active] (active) |
| CCOc1ccccc1C1CC(c2ccccc2)Nc2nc(N)nn21 (stereo unspecified) |  | 3.98 µM [single pt active] (active) |
| CCOC(=O)c1sc(=S)n2c1[nH]c(=O)c1ccc(C(=O)OC)cc12 |  | 12.6 µM (active) |
| O=C(NCc1ccco1)C1CCCN(S(=O)(=O)c2cccc3nonc23)C1 (stereo unspecified) | 0.9% (inactive) |  |
| CC(=O)Oc1ccc2c(C)c(CC(C)O)c(=O)oc2c1 (stereo unspecified) | 0.7% (inactive) |  |
| O=C(NCc1cccs1)C1CCN(S(=O)(=O)c2ccc3c(c2)OCCO3)CC1 | -11.3% (inactive) |  |
| COc1ccc(C2CC(c3ccc(C)cc3)Nc3ncnn32)cc1 (stereo unspecified) | 80.4% (inactive) |  |
| O=C(NCCc1ccccn1)c1ccc(COc2ccccc2)o1 | 31.1% (inactive) |  |
| N#CC1=C(N)Oc2n[nH]c(CSc3ccccc3)c2C12C(=O)Nc1ccccc12 (stereo unspecified) |  | inactive |
| O=C(NCCN1C(=O)C2C3C=CC(C3)C2C1=O)Nc1ccccn1 (stereo unspecified) |  | 3.98 µM [single pt active] (active) |
| O=C(NCc1ccco1)c1cc(-c2cccnc2)nc2ccc(Cl)cc12 | 110% (inactive) |  |
| Cc1ccc(OCC(=O)Nc2ccc(-c3nnc(-c4ccco4)o3)cc2)cc1 | 12.3% (inactive) |  |
| CC(C)(C)NC(=O)NC(=O)COC(=O)Cn1c(C(F)(F)F)nc2ccccc21 | 24% (inactive) |  |
| COc1cccc(NC(=O)C2CCCN2C(=O)OCc2ccccc2)c1 (stereo unspecified) | 9.3% (inactive) |  |
| COc1ccc(C)cc1S(=O)(=O)NC1CCCCC1 | 23.8% (inactive) |  |

| SMILES | activity change, negative = inhibition | Potency |
| --- | --- | --- |
| O=C(Cn1c(=S)nc2ccccn21)N1CCc2ccccc2C1 | 3.2% (inactive) |  |
| O=C(CCCn1c(=O)[nH]c2cc(Cl)ccc2c1=O)NCCN1CCN(c2ccccc2)CC1 | 92.9% (inactive) |  |
| COc1cccc(Nc2nnc(SCC(=O)N3CC(C)OC(C)C3)s2)c1 (stereo unspecified) | 21% (inactive) |  |
| CC1(C)CC(CCC(=O)Nc2ccccc2Cl)C(=O)O1 (stereo unspecified) | -5.9% (inactive) |  |
| COC(=O)N1CCC[C@@]2(CCN(C(=O)NC(C)C)C2)C1 | 22.8% (inactive) |  |
| CN1CCC2(CC1)NC(=O)NC2=O | -9.4% (inactive) |  |
| COc1ccccc1N1CCN(C(=O)c2cc3c(-c4ccc(Cl)cc4)nn(C)c3s2)CC1 | 2.6% (inactive) |  |
| CCOC(=O)c1ccc(-n2c(C)nc3c(cnn3-c3ccccc3C)c2=O)cc1 | 49.2% (inactive) |  |
| COCCNC(=O)CN1C(=O)CSc2ncccc21 | -21.6% (inactive) |  |
| CS(=O)(=O)N1CCC2(CC1)CN(Cc1cc(C(F)(F)F)cc(C(F)(F)F)c1)C2 | 63% (inactive) |  |
| CC1CCN(c2oc(-c3ccccc3F)nc2C#N)CC1 | 11.5% (inactive) |  |
| COc1ccc2c(c1)OC(O)(C(F)(F)C(F)F)CC2=O (stereo unspecified) | -0.7% (inactive) |  |
| COC(=O)c1sc(NC(=O)c2ccc(OC)cc2OC)nc1C | 16.1% (inactive) |  |
| O=C1CN(C(=O)COC(=O)C2CC(=O)N(Cc3ccco3)C2)c2ccccc2N1 (stereo unspecified) | 6% (inactive) |  |
| O=C(Cc1ccccc1)n1nc(-c2ccccc2)nc1NCc1ccco1 |  | 3.98 µM [single pt active] (active) |
| Cc1noc(C)c1C(=O)NC(C)c1ccc2c(c1)OCO2 (stereo unspecified) | -5.3% (inactive) |  |
| CC(C)C[C@@H](CC(=O)N[C@@H](CCC(=O)O)CC(=O)O)NC(=O)[C@@H]1CCCC[C@H]1NC(=O)C[C@@H](NC(=O)C[C@H](Cc1c[nH]c2ccccc12)NC(=O)[C@@H]1CCCC[C@H]1N)C(C)C | 150% (inactive) |  |
| O=C(NC1CCCCC1)C1CCCN(S(=O)(=O)c2cccs2)C1 (stereo unspecified) | 24% (inactive) |  |
| Cc1nc2ccc(S(=O)(=O)NCC(=O)NCCN3CCCCC3C)cc2s1 (stereo unspecified) | 5.5% (inactive) |  |
| Cc1noc(C)c1S(=O)(=O)N1CCCC(C(=O)Nc2nccs2)C1 (stereo unspecified) |  | 3.98 µM [single pt active] (active) |
| O=C(c1ccco1)N1CCN(C(=O)C2CC(c3ccc(F)cc3)=NO2)CC1 (stereo unspecified) |  | 3.98 µM [single pt active] (active) |
| O=C(NCc1ccco1)C1CCCN(S(=O)(=O)c2cnc[nH]2)C1 (stereo unspecified) |  | 3.98 µM [single pt active] (active) |
| C=C(C)Cn1c(SCC(=O)NCc2ccco2)nc2sc3c(c2c1=O)CCC3 | 82.1% (inactive) |  |
| FC(F)Oc1ccccc1C1CC(c2ccc(Br)s2)Nc2ncnn21 (stereo unspecified) | 66.8% (inactive) |  |
| Clc1ccc(C2CC(c3cccs3)n3ncnc3N2)cc1Cl (stereo unspecified) | 96.9% (inactive) |  |
